Consider eight compounds from PubChem BioAssay (NCI).

Some test systems named below: DU-145 prostate; K-562 leukemia; MALME-3M melanoma; MDA-MB-231 breast; RXF 393 renal; SF-268 CNS; SF-295 CNS; SF-539 CNS; UACC-257 melanoma; M14 melanoma; HCT-15 colon; HT29 colon; SNB-75 CNS; SNB-19 CNS; U251 CNS; PC-3 prostate; SK-MEL-5 melanoma; UACC-62 melanoma; LOX IMVI melanoma; SK-MEL-28 melanoma.
Holding throughout (assay): NCI-60 one-dose screen, 48 h (100 = growth as untreated, 0 = no growth, -100 = all killed)
What all share (settings): 10 µM

SMILES strings stand for the structures. The panel holds about 83,000 compounds, 20% with a hit somewhere; the sample as a whole holds those more often.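 Assay: single dose, 48 h. Readout: percent growth (0 = no net growth; negative = cell death). Active: <10.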 Values without a mark were called inactive. Activity calls are given as the source filed them.

Turning to `Cc1nn(-c2ccc(-c3ccc(OC(F)(F)F)cc3)cc2)c2nc(Cc3ccccc3)nc(N)c12`, the growth in the assay on DU-145 prostate is 75.5%; in the assay with K-562 leukemia it was 63.7%; with MALME-3M melanoma, 83.8%; in the assay with MDA-MB-231 breast it was 48.3%; in the assay on RXF 393 renal, 77.9%; in the assay on SF-268 CNS it was 54.3%. Moreover, the growth was 47.7% in the assay on SF-295 CNS; 80.3% in the assay with SF-539 CNS; 78.8% in the assay with UACC-257 melanoma; 69% in the assay on M14 melanoma; 76.9% with HCT-15 colon; 59.6% with HT29 colon. The growth in the assay on SNB-75 CNS is 34.9%; with SNB-19 CNS it was 39.3%; in the assay with U251 CNS it was 20.7%; in the assay with PC-3 prostate, 64.4%; in the assay on SK-MEL-5 melanoma, 87.7%; in the assay on UACC-62 melanoma, 85.6%. Besides, the growth with LOX IMVI melanoma is 31%; in the assay on SK-MEL-28 melanoma, 103%.

Regarding `CCCCC1(O)CCCCC1`, the growth was 101% in the assay on DU-145 prostate; 96.1% with K-562 leukemia; 97.2% in the assay on MALME-3M melanoma; 103% with MDA-MB-231 breast; 98.8% with RXF 393 renal; 103% with SF-268 CNS. Besides, the growth was 97.6% in the assay on SF-295 CNS; 118% with SF-539 CNS; 102% in the assay with UACC-257 melanoma; 99.3% in the assay with M14 melanoma; 110% in the assay with HCT-15 colon; 98.5% with HT29 colon. For the same compound, the growth in the assay with SNB-75 CNS was 105%; with SNB-19 CNS, 106%; with U251 CNS, 99.1%; in the assay on PC-3 prostate, 103%; in the assay on SK-MEL-5 melanoma, 105%; with UACC-62 melanoma it was 102%. Further, in the assay on SK-MEL-28 melanoma, the growth was 106%.

Turning to `CN(C)CCCSc1ccccc1NC1=C(Cl)C(=O)C(Nc2ccccc2SCCCN(C)C)=C(Cl)C1=O`, the growth with DU-145 prostate is 87.4%; in the assay with K-562 leukemia it was -18.8% (active); with MALME-3M melanoma, -28.8% (active); in the assay with MDA-MB-231 breast, 44.9%; in the assay with RXF 393 renal, 45.8%; in the assay with SF-268 CNS, 43.7%. The growth is 101% with SF-295 CNS; 42.8% in the assay with SF-539 CNS; 85% in the assay with UACC-257 melanoma; 94.7% with M14 melanoma; 72.1% in the assay with HCT-15 colon; 22.7% with HT29 colon. The growth is 105% with SNB-75 CNS; 90.6% with SNB-19 CNS; 23% in the assay with U251 CNS; 42.8% with PC-3 prostate; 91.1% in the assay on SK-MEL-5 melanoma; 60.7% with UACC-62 melanoma. Further, the figures for the growth with LOX IMVI melanoma and in the assay with SK-MEL-28 melanoma were -81.7% (active) and 104%, respectively.

As to `NNC(=O)Oc1c(Cl)cc(Cl)cc1[N+](=O)[O-]`, the growth in the assay with DU-145 prostate was 103%; in the assay with K-562 leukemia, 102%; in the assay on MALME-3M melanoma it was 94.4%; in the assay with MDA-MB-231 breast it was 113%; in the assay on RXF 393 renal, 113%; with SF-268 CNS, 102%. In addition, the growth in the assay on SF-295 CNS was 103%; with SF-539 CNS it was 105%; with UACC-257 melanoma, 104%; in the assay with M14 melanoma it was 101%; in the assay on HCT-15 colon it was 99.2%; with HT29 colon it was 100%. Further, the growth in the assay on SNB-75 CNS is 106%; in the assay on SNB-19 CNS, 106%; in the assay on U251 CNS, 97.5%; in the assay on PC-3 prostate, 107%; in the assay with SK-MEL-5 melanoma, 103%; in the assay on UACC-62 melanoma it was 104%. Also, the growth in the assay on LOX IMVI melanoma is 98%; in the assay with SK-MEL-28 melanoma, 108%.

As for `CN1CCN(CC(=O)Nc2cccc(-n3cc(-c4ccncc4)c(-c4ccc(Cl)c(O)c4)n3)c2)CC1`, the growth is 19.4% in the assay with DU-145 prostate; 11.8% in the assay on K-562 leukemia; 46.3% in the assay with MALME-3M melanoma; 46.1% in the assay on MDA-MB-231 breast; 35% in the assay on RXF 393 renal; 47.7% with SF-268 CNS. Moreover, the growth with SF-295 CNS was 21.8%; in the assay on SF-539 CNS, 0.848% (active); in the assay on UACC-257 melanoma, 24.9%; in the assay with M14 melanoma, 8.05% (active); in the assay on HCT-15 colon it was 40.5%; in the assay with HT29 colon, 4.08% (active). Also, the growth with SNB-75 CNS was 30.5%; in the assay with SNB-19 CNS, 55.5%; in the assay with U251 CNS, 30.8%; in the assay with PC-3 prostate, 26.6%; in the assay with SK-MEL-5 melanoma it was 27.3%; in the assay on UACC-62 melanoma, 48.3%. For the same compound, the growth with LOX IMVI melanoma was 14.6%; with SK-MEL-28 melanoma, 60.8%.

For `Nc1cc(Br)c(-c2nn3c(CCC(=O)c4nc5ccccc5[nH]4)nnc3s2)c(Br)c1`, the growth with DU-145 prostate was 102%; in the assay with K-562 leukemia, 7.05% (active); in the assay with MALME-3M melanoma it was 95.8%; with MDA-MB-231 breast, 99%; in the assay with RXF 393 renal, 109%; in the assay with SF-268 CNS it was 99.7%. Besides, the growth in the assay with SF-295 CNS was 108%; with SF-539 CNS, 83.4%; with UACC-257 melanoma it was 116%; with M14 melanoma, 97.5%; in the assay with HCT-15 colon it was 124%; in the assay with HT29 colon, 78.7%. The growth with SNB-75 CNS is 92.6%; in the assay on SNB-19 CNS, 104%; in the assay on U251 CNS, 97.5%; in the assay on PC-3 prostate, 87.1%; in the assay on SK-MEL-5 melanoma, 91.6%; in the assay with UACC-62 melanoma, 101%. In addition, in the assay on SK-MEL-28 melanoma, the growth is 111%.

`O=C(Nc1ccc(F)cc1)c1cc2ccccc2cc1O`: the growth with DU-145 prostate is 85.7%; in the assay with K-562 leukemia, 45.6%; in the assay on MALME-3M melanoma, 72%; in the assay on MDA-MB-231 breast it was 66.7%; in the assay with RXF 393 renal, 94.6%; in the assay with SF-268 CNS it was 87.3%. Besides, the growth with SF-295 CNS is 90.7%; in the assay with SF-539 CNS, 84%; in the assay on UACC-257 melanoma it was 58.1%; in the assay on M14 melanoma, 88.4%; with HCT-15 colon, 76%; in the assay with HT29 colon it was 95.8%. The growth with SNB-75 CNS is 91.8%; with SNB-19 CNS it was 83.3%; with U251 CNS, 79.6%; with PC-3 prostate it was 42.9%; with SK-MEL-5 melanoma, 65.7%; in the assay on UACC-62 melanoma, 57.6%. In addition, the growth in the assay with SK-MEL-28 melanoma is 88.7%.

On to `O=C(CI)OCC(COC(=O)CI)OC(=O)CI`, for which the growth in the assay on DU-145 prostate is 59.5%; in the assay with K-562 leukemia, 41.6%; in the assay on MALME-3M melanoma, 24.3%; in the assay on MDA-MB-231 breast, 91.3%; in the assay on RXF 393 renal, 24.7%; with SF-268 CNS, 93.2%. The growth with SF-295 CNS is 94.8%; with SF-539 CNS, 114%; in the assay with UACC-257 melanoma it was 76.5%; with M14 melanoma, 83.2%; in the assay on HCT-15 colon it was 53%; in the assay with HT29 colon, 79.2%. Further, the growth was 116% with SNB-75 CNS; 101% with SNB-19 CNS; 100% in the assay on U251 CNS; 94% with PC-3 prostate; 93.1% in the assay with SK-MEL-5 melanoma; 80.9% in the assay on UACC-62 melanoma. The growth in the assay on SK-MEL-28 melanoma is 92.3%.
